This is part of a sample that, as a whole, favours compounds with a hit. Of some 83,000 tested, about 20% had one in any assay.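 Cells were grown in 96-well plates and exposed to the test compound at a single concentration for 48 hours; results are reported as percent growth, with values below 10 considered active.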 Unmarked numbers belong to inactive results. Activity calls are given as the source filed them.

Experiment in all cases: NCI-60 one-dose screen, 48 h (100 = growth as untreated, 0 = no growth, -100 = all killed)
One assay has as its system NCI-H226 lung. Conditions: 10 µM unless noted.
Another assay deals with NCI-H322M lung. Conditions: 10 µM unless noted.
Another assay deals with HOP-62 NSCLC. The following applies: 10 µM unless noted.
The next assay has as its system NCI-H460 lung. The following applies: 10 µM unless noted.
Another assay concerns HOP-92 NSCLC. Conditions: 10 µM.
The subject of the next assay is NCI-H522 lung. Conditions: 10 µM unless noted.
A further assay deals with A549/ATCC NSCLC. The following applies: 10 µM unless noted.
A further assay has as its system 786-0 renal. The following applies: 10 µM unless noted.
Another assay deals with COLO 205 colon. Conditions: 10 µM unless noted.
A further assay deals with DU-145 prostate. Conditions: 10 µM unless noted.
Another assay concerns K-562 leukemia. Conditions: 10 µM unless noted.
The next assay relates to MALME-3M melanoma. Conditions: 10 µM unless noted.
Another assay has as its system MDA-MB-231 breast. The following applies: 10 µM unless noted.
A further assay has as its system RXF 393 renal. Conditions: 10 µM unless noted.
In a further assay the test system is SF-268 CNS. The following applies: 10 µM unless noted.
Another assay concerns SF-295 CNS. Conditions: 10 µM unless noted.
A further assay deals with SF-539 CNS. Conditions: 10 µM unless noted.
A further assay relates to UACC-257 melanoma. The following applies: 10 µM unless noted.
The next assay concerns M14 melanoma. Conditions: 10 µM unless noted.
A further assay deals with NCI-H23 lung. Conditions: 10 µM unless noted.

For `Nc1cc(-c2c[nH]c3ccc(Br)cc23)nc2cc(-c3c[nH]c4ccc(Br)cc34)nn12`, the growth in the assay with NCI-H226 lung is 55.3%; in the assay on NCI-H322M lung, 39.8%; in the assay with HOP-62 NSCLC it was 40%; in the assay with NCI-H460 lung, -24.8% (active); with HOP-92 NSCLC, -12.1% (active); in the assay with NCI-H522 lung, -64% (active). Moreover, the growth was 17.7% with A549/ATCC NSCLC; -50.3% (active) with 786-0 renal; -50.5% (active) with COLO 205 colon; 24.2% in the assay with DU-145 prostate; 1.82% (active) in the assay on K-562 leukemia; 45.6% in the assay with MALME-3M melanoma. In addition, the growth with MDA-MB-231 breast was 7.95% (active); in the assay on RXF 393 renal it was 28.4%; with SF-268 CNS, 27.8%; in the assay with SF-295 CNS, 6.52% (active); with SF-539 CNS, -4.74% (active); in the assay on UACC-257 melanoma, 65%. For the same compound, the growth in the assay on M14 melanoma is -52.1% (active).
For the compound `CC(C)(C)c1ccc(C(=O)Nc2sc3c(c2C(N)=O)CC/C(=N\O)C3)cc1`, the growth was 7.05% (active) with NCI-H23 lung; 56.9% in the assay with NCI-H322M lung; 51.9% with HOP-62 NSCLC; 4.25% (active) in the assay with NCI-H460 lung; -2.43% (active) with NCI-H522 lung; 24.1% in the assay on A549/ATCC NSCLC. Further, the growth is 27.5% in the assay on 786-0 renal; 4.38% (active) in the assay on COLO 205 colon; 42.2% with DU-145 prostate; 7.83% (active) with K-562 leukemia; 14.1% in the assay with MDA-MB-231 breast; -14.3% (active) with RXF 393 renal. Further, the growth in the assay with SF-268 CNS was 32%; in the assay with SF-295 CNS, 16.8%; with SF-539 CNS it was 21.6%; with UACC-257 melanoma it was 5.76% (active).
Turning to `Fc1ccc(-c2cc3nc(C(Cl)Cl)nc(-c4ccc(F)cc4)n3n2)cc1`, the growth with NCI-H226 lung was 79.1%; with NCI-H322M lung it was -30.3% (active); with HOP-62 NSCLC, -27.6% (active); with NCI-H460 lung, -52.9% (active); in the assay with NCI-H522 lung it was 0.105% (active); in the assay on A549/ATCC NSCLC, -26.8% (active). Also, the growth was 51.4% in the assay on 786-0 renal; -70.2% (active) with COLO 205 colon; -18.4% (active) in the assay on DU-145 prostate; 14.3% with K-562 leukemia; 9.81% (active) with MALME-3M melanoma; 5.31% (active) with MDA-MB-231 breast. Besides, the growth was -58.1% (active) in the assay with RXF 393 renal; 23.2% in the assay on SF-268 CNS; 8.01% (active) with SF-295 CNS; 21.3% in the assay with SF-539 CNS; 20.5% in the assay on UACC-257 melanoma; -4.2% (active) in the assay on M14 melanoma.
Consider `Cc1ccc(CSc2nc(-c3ccc(Cl)cc3)c(C#N)c(N3CCNCC3)n2)cc1`, for which the growth in the assay on NCI-H226 lung was 90.2%; in the assay with NCI-H322M lung, 89%; in the assay on HOP-62 NSCLC, 80.3%; in the assay on NCI-H460 lung, 88.6%; in the assay on NCI-H522 lung it was 95%; in the assay with A549/ATCC NSCLC, 81.2%. The growth is 66.8% in the assay on 786-0 renal; 109% in the assay with COLO 205 colon; 82.6% in the assay with DU-145 prostate; 3.43% (active) in the assay on K-562 leukemia; 96.3% in the assay on MALME-3M melanoma; 77.2% with MDA-MB-231 breast. Further, the growth with RXF 393 renal was 67.8%; with SF-268 CNS it was 79.6%; with SF-295 CNS it was 95.4%; in the assay on SF-539 CNS, 80.9%; in the assay on UACC-257 melanoma it was 99.4%; in the assay on M14 melanoma, 98.1%.
Regarding `CCOC(=O)c1c(N)c(C#N)cn1-c1cc(OC)c(OC)c(OC)c1`, the growth was 110% in the assay with NCI-H226 lung; 101% in the assay with NCI-H322M lung; 101% in the assay on HOP-62 NSCLC; 104% in the assay with NCI-H460 lung; 79.1% in the assay with HOP-92 NSCLC; 104% in the assay on NCI-H522 lung. Besides, the growth was 101% in the assay with A549/ATCC NSCLC; 103% in the assay on 786-0 renal; 122% in the assay with COLO 205 colon; 110% in the assay with DU-145 prostate; 105% in the assay on K-562 leukemia; 102% with MALME-3M melanoma. Further, the growth was 100% in the assay on MDA-MB-231 breast; 112% in the assay on RXF 393 renal; 111% in the assay on SF-268 CNS; 99% in the assay with SF-295 CNS; 92.6% in the assay on SF-539 CNS; 111% with UACC-257 melanoma. Also, the growth in the assay with M14 melanoma was 109%.
For the compound `CCn1c(SCC(=O)Nc2cccc(C(=O)/C=C/c3ccc(Br)cc3)c2)nc2ccccc2c1=O`, the growth in the assay with NCI-H23 lung was 82.9%; with NCI-H322M lung, 94.3%; in the assay on HOP-62 NSCLC, 98.8%; in the assay with NCI-H460 lung, 98.9%; in the assay on NCI-H522 lung it was 84%; in the assay with A549/ATCC NSCLC, 77.7%. The growth in the assay on 786-0 renal was 99.8%; in the assay with COLO 205 colon, 112%; in the assay with DU-145 prostate, 104%; with K-562 leukemia it was 77.3%; in the assay on MALME-3M melanoma, 95.3%; with MDA-MB-231 breast, 85.5%. The growth in the assay on SF-268 CNS was 100%; in the assay with SF-295 CNS, 98.5%; in the assay with SF-539 CNS, 91.4%; in the assay with UACC-257 melanoma, 96.3%.
For `C[C@H]1c2[nH]c3ccccc3c2C[C@H]2C(=O)N(CCCCCCC(=O)NO)CC(=O)N21`, the growth in the assay with NCI-H226 lung was 94.6%; with NCI-H322M lung, 84.9%; in the assay on HOP-62 NSCLC, 88.7%; in the assay with NCI-H460 lung it was 82.7%; in the assay on HOP-92 NSCLC, 67.6%; with NCI-H522 lung, 65.6%. The growth in the assay on A549/ATCC NSCLC is 98%; in the assay with 786-0 renal, 92%; in the assay on COLO 205 colon it was 90.3%; in the assay on DU-145 prostate, 95.2%; in the assay with K-562 leukemia it was 57.3%; in the assay on MALME-3M melanoma, 41.4%. Besides, the growth in the assay with MDA-MB-231 breast is 78.5%; in the assay with RXF 393 renal it was 93%; with SF-268 CNS it was 90.1%; with SF-295 CNS, 93.6%; in the assay on SF-539 CNS, 73.2%; in the assay with UACC-257 melanoma, 63%. Besides, in the assay with M14 melanoma, the growth was 91.4%.
On to `COC(=O)c1ccc(NC2=C/C(=N/S(=O)(=O)c3ccc(C(=O)O)cc3)c3ccccc3C2=O)cc1`, for which the growth in the assay on NCI-H226 lung was 32.7%; in the assay on NCI-H322M lung, 107%; with HOP-62 NSCLC, 88.2%; in the assay with NCI-H460 lung it was 96.3%; in the assay on HOP-92 NSCLC it was 23.3%; in the assay with NCI-H522 lung, 81.7%. The growth is 98.7% in the assay with A549/ATCC NSCLC; 9.38% (active) with 786-0 renal; 7.85% (active) in the assay with DU-145 prostate; 0.527% (active) with K-562 leukemia; -89.3% (active) with MALME-3M melanoma; -21.6% (active) in the assay with MDA-MB-231 breast. The growth with RXF 393 renal is -14.6% (active); with SF-268 CNS it was 37.7%; in the assay with SF-295 CNS, 91.5%; with SF-539 CNS, -83.1% (active); in the assay with UACC-257 melanoma, -6.94% (active); in the assay with M14 melanoma it was 67.4%.
